Among the data in PubChem BioAssay (NCI) are growth values, retold here.

What all share (assay): NCI-60 one-dose screen, 48 h (100 = growth as untreated, 0 = no growth, -100 = all killed)
Conditions in all cases: 10 µM unless noted

Assay [1] deals with HCT-15 colon.
Assay [2] concerns HT29 colon.
Assay [3] deals with SNB-75 CNS.
Assay [4] has as its system SNB-19 CNS.
Assay [5] deals with U251 CNS.
Assay [6] relates to PC-3 prostate.
In assay [7] the test system is SK-MEL-5 melanoma.
The test system of assay [8] is UACC-62 melanoma.
In assay [9] the test system is LOX IMVI melanoma.
For assay [10], the system named is SK-MEL-28 melanoma.
Assay [11] concerns SK-MEL-2 melanoma.
In assay [12] the test system is EKVX NSCLC.
Assay [13] has as its system SN12C renal.
Assay [14] has as its system UO-31 renal.
The test system of assay [15] is TK-10 renal.
In assay [16] the test system is ACHN renal.
Assay [17] deals with CAKI-1 renal.
Assay [18] has as its system A498 renal.
Assay [19] deals with CCRF-CEM leukemia.
For assay [20], the system named is MOLT-4 leukemia.

SMILES strings stand for the structures. This is part of a sample that, as a whole, favours compounds with a hit. Of some 83,000 tested, about 20% had one in any assay.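 Values shown are percent growth following 48 h exposure of cells in 96-well plates to a single concentration of compound; below 10 was considered active.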 A number with no mark means an inactive call. Calls of active or inactive are those of the source.

Turning to `O=C(/C(=C/c1ccc([N+](=O)[O-])cc1)SCc1ccc(F)cc1)c1ccc(F)cc1`, the growth in [1] was 37.2%; in assay [2], 22%; in [3] it was 96.8%; in assay [4] it was 68.4%; in [5] it was 37.5%; in assay [6], 78.3%. Besides, the growth in [7] is 95.4%; in assay [8], 63.7%; in assay [9] it was 32%; in assay [10], 103%; in assay [11] it was 90.4%; in assay [12] it was 101%. Besides, the growth in [13] is 82.4%; in assay [14], 54.3%; in assay [15], 79.4%; in [16], 91.1%; in assay [17] it was 75.2%; in assay [18], 79.4%. The growth was 7.75% (active) in assay [19] and 21.9% in [20].
Take `O=C1Nc2cc(Cl)ccc2/C1=C\c1c(-c2ccc(F)cc2)nc2ccccn12`: the growth in [1] is 12.5%; in assay [2], 4.36% (active); in assay [3], -16.9% (active); in assay [4], 22.2%; in assay [5], 22.9%; in [6], 12.8%. For the same molecule, the growth in assay [7] is -10.9% (active); in [8] it was 10.6%; in assay [9], 11.1%; in assay [10] it was 28.2%; in assay [11], 23.7%; in [12] it was 34.5%. The growth in [13] was 19.1%; in assay [14] it was 28.7%; in assay [15], 72.7%; in [16] it was 41%; in assay [17], 21.5%; in assay [18] it was -17% (active). For the same molecule, the growth in [19] was 7.67% (active); in assay [20] it was -4.44% (active).
For `COc1cc(NCCCCCNC(C)(C)C)c2ncccc2c1`, the growth in assay [1] was 91.2%; in assay [2], 85.9%; in assay [3] it was 53.2%; in [4], 91.7%; in [5], 100%; in assay [6] it was 76.4%. Moreover, the growth in [7] is 100%; in assay [8], 89.6%; in [9] it was 93.7%; in assay [10], 107%; in [11], 113%; in [12] it was 95.9%. For the same molecule, the growth in [13] is 86.7%; in assay [14] it was 75.8%; in assay [15], 95.7%; in assay [16], 104%; in assay [17], 78.7%; in assay [18] it was 103%. Also, the results for the growth in [19] and in assay [20] were 51.8% and 105%, respectively.
Take `CN(C)CCC(=O)c1ccc([N+](=O)[O-])cc1`: the growth in [1] is 103%; in assay [2], 96.7%; in [3], 90.9%; in assay [4] it was 107%; in [5], 105%; in assay [6], 93.6%. The growth in [7] was 99%; in [8], 98.6%; in [9], 111%; in [10], 104%; in assay [11] it was 109%; in [12], 106%. Besides, the growth in assay [13] was 99.1%; in [14], 85.9%; in assay [15], 98.2%; in assay [16] it was 110%; in [17], 96.3%; in assay [18] it was 88.4%. Besides, the growth in [19] was 97.2%; in [20], 112%.
For the molecule `Cc1nc2ccc(Cl)cn2c1-c1nnc(SCc2ccc([N+](=O)[O-])cc2)o1`, the growth is 60.3% in [1]; 83.9% in assay [2]; 39.8% in assay [3]; 39.8% in [4]; 57.7% in [5]; 74% in assay [6]. Moreover, the growth was 43.8% in [7]; 46.3% in [8]; 69.3% in assay [9]; 40.2% in [10]; 84.9% in assay [11]; 65.3% in assay [12]. For the same molecule, the growth was 48.4% in assay [13]; 39.5% in assay [14]; 91.3% in assay [15]; 31.3% in assay [16]; 65.7% in assay [17]; 48.7% in assay [18]. For the same molecule, the values for the growth in assay [19] and in assay [20] were 116% and 93.7%, respectively.
For the molecule `Oc1cccc(CCc2ccc(Oc3cc(CCc4cccc(O)c4)cc(O)c3O)cc2)c1`, the growth is 39.1% in assay [1]; 99.2% in [2]; 72.8% in assay [3]; 89% in [4]; 74.5% in assay [5]; 63.5% in assay [6]. For the same molecule, the growth in assay [7] is 70.2%; in assay [8], 73.3%; in assay [9], 62.7%; in assay [10], 88.6%; in [11], 84.1%; in [12], 85.1%. Moreover, the growth is 67.9% in assay [13]; 36.4% in assay [14]; 111% in assay [15]; 77.1% in assay [16]; 52.7% in [17]; 95.2% in assay [18]. For the same molecule, the growth is 24.1% in [19] and 18% in assay [20].
`N#C/C(=C\c1c(-c2ccccc2)[nH]c2ccccc12)C(=O)c1ccc(Cl)cc1`: the growth is 31.1% in assay [1]; 17.3% in assay [2]; -4.21% (active) in [3]; 55.3% in assay [4]; 18.6% in [5]; 32.9% in assay [6]. Besides, the growth in [7] is 1.79% (active); in assay [8], 28.6%; in [9] it was 44.4%; in assay [10] it was 50.9%; in [11] it was 74.6%; in assay [12] it was 48.8%. Also, the growth in assay [13] is 66.7%; in assay [14] it was 47.3%; in assay [15] it was 68.3%; in [16] it was 48.9%; in assay [17], 59.6%; in assay [18], -3.53% (active). Also, the growth in assay [19] was 2.19% (active); in assay [20], 45.9%.
Turning to `O=C1/C=C/[C@@H](O)[C@@H]2C[C@@H](O)C[C@H]2/C=C/CCC[C@H](CCc2ccc3ncccc3c2)O1`, the growth in assay [1] was 6.02% (active); in assay [2], -19.6% (active); in assay [3], 33.2%; in [4] it was 28.9%; in assay [5], 21.7%; in assay [6], 18.3%. Moreover, the growth in assay [7] was -95.8% (active); in [8], 4.66% (active); in assay [9], -66.5% (active); in [10], -0.806% (active); in assay [11] it was -18.3% (active); in assay [12], 3.05% (active). Further, the growth in [13] was 6.22% (active); in assay [14], -0.158% (active); in assay [15], -23.9% (active); in [16] it was 5.12% (active); in assay [17] it was -10.2% (active); in assay [18] it was -36.4% (active). The growth is 7.39% (active) in assay [19] and -35.7% (active) in assay [20].
